Compounds with a hit are over-represented: about 2.1% of the library has one in this group of screens.
PfM18AAP inh-1: PfM18AAP enzyme inhibition | recombinant PfM18AAP, H-Glu-NHMec fluorogenic cleavage | inhibition, % at 7.35 µM | 290,000 tested, 1.2% active | AID 1822;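 active means inhibition above the campaign mean inhibition over all tested compounds plus 3 SD, cut at about 28% in these data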
Calb FLC: affects C. albicans growth with fluconazole; C. albicans CaCi-2 (fluconazole-resistant clinical isolate) + fluconazole, Alamar Blue growth, 48 h; growth inhibition, % (concentration not given with the values); 300,000 tested, 0.57% active; AID 1979;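 active means growth inhibition above about 58% in most replicates, limit read from the data, passing the limit was not always enough; inconclusive means exactly half the replicates above a set limit; inactive means most replicates below a set limit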;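 further: all wells also contain fluconazole at 8 µg/ml as a sub-toxic cotreatment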
CTSL1 counter-1: cathepsin L1 inhibition, PFM18AAP counter-screen. recombinant F. hepatica cathepsin L1, Z-Leu-Arg-MCA fluorescence. inhibition, % at 5.96 µM. 300,000 tested, 0.49% active. AID 1906;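 active means inhibition above the mean of all tested compounds plus 3 SD, set per screening campaign, cut at about 17% in these data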
Rin1 Abl inh: inhibitors of human Rin1-Abl protein interaction; TR-FRET Rin1/Abl binding, biochemical; P00519+Q13671; 360,000 tested, 0.4% active; inhibition, % at 7.35 µM; in the data active means inhibition above about 5%, passing the limit was not always enough
Target sequence (P00519 whole entry, looked up): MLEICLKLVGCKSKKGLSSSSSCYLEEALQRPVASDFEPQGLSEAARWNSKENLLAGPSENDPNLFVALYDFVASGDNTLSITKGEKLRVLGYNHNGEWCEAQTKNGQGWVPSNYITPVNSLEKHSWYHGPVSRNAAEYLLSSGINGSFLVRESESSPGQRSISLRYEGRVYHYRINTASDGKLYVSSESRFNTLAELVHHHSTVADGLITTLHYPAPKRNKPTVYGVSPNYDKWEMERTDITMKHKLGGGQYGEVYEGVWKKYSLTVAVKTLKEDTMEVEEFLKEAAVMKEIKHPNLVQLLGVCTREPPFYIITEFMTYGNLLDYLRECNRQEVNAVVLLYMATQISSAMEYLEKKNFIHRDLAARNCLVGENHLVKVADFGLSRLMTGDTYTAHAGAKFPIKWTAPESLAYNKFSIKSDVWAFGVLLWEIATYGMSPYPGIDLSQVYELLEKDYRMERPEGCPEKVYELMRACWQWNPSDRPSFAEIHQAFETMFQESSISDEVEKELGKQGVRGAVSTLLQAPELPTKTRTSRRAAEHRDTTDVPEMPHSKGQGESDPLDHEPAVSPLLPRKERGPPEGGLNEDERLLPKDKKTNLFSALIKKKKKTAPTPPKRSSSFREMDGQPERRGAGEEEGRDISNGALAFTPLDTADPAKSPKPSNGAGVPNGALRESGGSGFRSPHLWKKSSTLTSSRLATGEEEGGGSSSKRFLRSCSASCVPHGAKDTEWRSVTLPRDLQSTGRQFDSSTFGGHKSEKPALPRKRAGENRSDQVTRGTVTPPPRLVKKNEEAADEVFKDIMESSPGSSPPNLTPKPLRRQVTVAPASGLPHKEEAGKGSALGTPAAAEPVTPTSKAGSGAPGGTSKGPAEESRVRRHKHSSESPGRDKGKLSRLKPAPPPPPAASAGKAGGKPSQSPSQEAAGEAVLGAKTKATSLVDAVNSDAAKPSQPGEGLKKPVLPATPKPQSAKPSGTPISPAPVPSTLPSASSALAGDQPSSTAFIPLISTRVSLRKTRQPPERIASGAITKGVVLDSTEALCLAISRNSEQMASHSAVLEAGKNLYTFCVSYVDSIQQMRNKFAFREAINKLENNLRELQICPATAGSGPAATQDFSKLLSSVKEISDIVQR
Target sequence (Q13671 whole entry, looked up): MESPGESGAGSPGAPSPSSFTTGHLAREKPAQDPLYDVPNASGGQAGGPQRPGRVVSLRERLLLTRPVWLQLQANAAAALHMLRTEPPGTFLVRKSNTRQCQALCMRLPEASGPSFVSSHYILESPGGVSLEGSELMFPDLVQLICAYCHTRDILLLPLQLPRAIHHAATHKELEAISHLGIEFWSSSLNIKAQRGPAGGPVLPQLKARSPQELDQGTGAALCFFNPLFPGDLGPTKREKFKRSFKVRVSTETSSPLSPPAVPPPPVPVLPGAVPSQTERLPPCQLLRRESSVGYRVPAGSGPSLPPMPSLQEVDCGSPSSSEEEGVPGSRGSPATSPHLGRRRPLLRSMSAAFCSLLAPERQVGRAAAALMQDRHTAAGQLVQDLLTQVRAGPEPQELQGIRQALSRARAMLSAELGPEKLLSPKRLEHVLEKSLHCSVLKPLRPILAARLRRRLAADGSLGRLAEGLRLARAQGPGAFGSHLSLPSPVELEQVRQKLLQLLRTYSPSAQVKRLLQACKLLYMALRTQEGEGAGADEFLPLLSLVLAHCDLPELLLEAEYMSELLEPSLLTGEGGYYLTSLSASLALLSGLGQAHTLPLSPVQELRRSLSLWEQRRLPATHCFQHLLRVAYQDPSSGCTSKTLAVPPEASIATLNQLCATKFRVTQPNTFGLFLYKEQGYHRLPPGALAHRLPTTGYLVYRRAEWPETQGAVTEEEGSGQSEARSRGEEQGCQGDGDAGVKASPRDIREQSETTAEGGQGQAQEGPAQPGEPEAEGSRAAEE
PfM18AAP inh-2: confirmation of Plasmodium falciparum M18 aspartyl aminopeptidase inhibitors; shares compounds with PfM18AAP inh-1; recombinant PfM18AAP, H-Glu-NHMec fluorogenic cleavage; inhibition, % at 7.35 µM; 2,400 tested, 28% active; AID 2170;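 active means mean inhibition over replicate wells above the hit cutoff set for the earlier primary screen, cut at about 29% in these data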
CTSL1 counter-2: counter-screen for PFM18AAP inhibitors: confirmation of human cathepsin L inhibitors | 2,400 tested, under 10 active | shares compounds with PfM18AAP inh-1 | inhibition, % at 5.96 µM | purified cathepsin L1, Z-Leu-Arg-MCA fluorescence;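 active means average inhibition across replicates above the hit cutoff set in the earlier primary screen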
Numbers stand for hits; - = inactive; ? = inconclusive; . = not tested or not shown.

SMILES | PfM18AAP inh-1 | Calb FLC | CTSL1 counter-1 | Rin1 Abl inh | PfM18AAP inh-2 | CTSL1 counter-2
CCOC(=O)N1CCc2c(sc(N)c2C#N)C1 | 39 | - | - | . | - | -
O=C(NNC(=S)Nc1ccccc1)NNC(=S)Nc1ccccc1 | 38.8 | - | - | - | 59.9 | -
Cc1ccc(-c2n[nH]c(=S)n2/N=C/c2ccc(C(=O)O)cc2)cc1 | 36 | - | - | - | - | -
NNc1nc2ccc(F)cc2s1 | 37 | - | - | - | 29 | -
O=C1c2ccc([N+](=O)[O-])cc2NC(c2ccco2)N1/N=C/c1ccco1 (centres undefined) | 40 | - | - | - | - | -
CCOC(=O)N1CCN(C(=O)c2cn(CCOC)c(=O)c3c2c2ccccc2n3C)CC1 | - | - | - | - | . | .
CCNc1nc(SCC(=O)OC)nc(N(C)C)n1 | - | - | - | - | . | .
Cc1ccc2nc(-c3ccc(NC(=S)NC(=O)C(C)C)cc3)sc2c1 | - | - | - | - | . | .
Clc1cccc(N2CCN(CCCN3CCN(c4ccccc4)CC3)CC2)c1 | . | . | . | - | . | .
COc1ccc(/C(C)=N/Nc2nc3ccccc3nc2C)cc1 | 56 | - | - | - | - | -
O=C(CCNC(=O)C1CCN(S(=O)(=O)c2ccc(F)cc2)CC1)Nc1nccs1 | - | - | - | - | . | .
Cc1ccc(-c2nc(N/N=C/c3cccnc3)c3ccccc3n2)cc1 | 43 | - | - | - | - | -
O=[N+]([O-])c1cc([N+](=O)[O-])c2nonc2c1Nc1ccc(O)cc1 | - | - | - | - | . | .
Cn1c(CSc2ncn[nH]2)nc2ccccc21 | 53 | - | - | - | - | -
NC(=O)[C@@H]1CCCN1Cc1c(C(=O)N2CCc3ccccc3C2)nc2ccc(Cl)cn12 | - | - | - | - | . | .
Oc1c(Br)cccc1/C=N/c1ncn[nH]1 | 63 | - | - | - | 55 | -
Cc1cc(SCC(=O)c2ccc(O)c(O)c2)n2nc(C)c(-c3ccccc3)c2n1 | 57 | ? | - | - | 37 | -
CC(C)(C)c1nnc(N/N=C/c2ccccc2)n(N)c1=O | 47 | - | - | - | - | -
O=C(Nc1ccc(N2CCOCC2)cc1)c1ccc(Cl)c(S(=O)(=O)N2CCCCC2)c1 | . | . | . | - | . | .
COc1ccc(C2(O)CCN(CC(=O)Nc3nccs3)CC2)c(OC)c1 | - | - | - | - | . | .
Cc1ccc(-n2c(CCc3nc4ccccc4[nH]3)n[nH]c2=S)cc1 | 33 | - | - | - | - | -
Cc1ccc(S(=O)(=O)NC(Cc2ccccc2)C(=O)NN)cc1 (centres undefined) | - | - | - | - | . | .
CCc1cccc(C)c1NC(=O)CN1C(=O)NC(Cc2ccccc2)C1=O (centres undefined) | - | - | - | - | . | .
COCCn1c(Cc2cccn2C)nnc1SCC(=O)NCc1ccc2c(c1)OCO2 | 35 | - | - | - | - | -
COc1cccc(/C=C/C(=O)NNC(=O)c2cc(C)oc2C)c1 | . | - | - | - | . | .
SMILES | PfM18AAP inh-1 | Calb FLC | CTSL1 counter-1 | Rin1 Abl inh | PfM18AAP inh-2 | CTSL1 counter-2
COc1ccc(C(=O)NCC(=O)N2CCN(C(=O)c3ccco3)CC2)cc1[N+](=O)[O-] | . | . | . | - | . | .
CCOc1ccc(C(=S)N2CCN(C)CC2)cc1 | 48 | - | - | - | - | -
O=S(=O)(Nc1ccc2cn[nH]c2c1)c1cc(Br)ccc1Br | . | . | . | - | . | .
O=C(CSc1ncn[nH]1)Nc1nc(-c2ccccc2)ns1 | 82 | - | - | - | 85 | -
CCC1CCCCN1C(=O)c1ccc(OC)c(OC2CCN(C(C)=O)CC2)c1 (centres undefined) | - | - | . | - | . | .
O=C(Nc1ccc(Cl)cc1)N1CCN(c2ccccc2)CC1 | - | - | - | - | . | .
COc1cc(CNc2ccc(CNc3ncn[nH]3)cc2)cc(Cl)c1OCc1ccccc1 | 34.2 | - | - | - | - | -
CCOc1ccc(/C=N/Nc2ccc(Cl)nn2)c(O)c1 | 36 | - | - | - | - | -
CCOC(=O)NC1(NCC(C)C)Oc2ccccc2O1 | 66 | - | - | - | 34 | -
CC1CCCN(S(=O)(=O)c2ccc(C(=O)Nc3nnc(C4=COCCO4)o3)cc2)C1 (centres undefined) | - | - | - | - | . | .
Cc1ccccc1-n1c(C)cc(/C=N/Nc2ccc([N+](=O)[O-])cn2)c1C | 45.2 | - | - | - | - | -
COc1cc(C)ccc1S(=O)(=O)n1nc(C)cc1C | - | - | - | - | . | .
COc1ccc(/C=N/Nc2nnc(C)n2N)cc1OC(C)=O | 33.9 | - | - | - | - | -
FC(F)(F)c1nc2cc3nc4ccccc4[nH]c3cc2n1 | - | - | - | - | . | .
COc1ccccc1C(CNC(=O)C(CCSC)NS(=O)(=O)c1ccccc1F)N1CCCC1 (centres undefined) | . | - | - | - | . | .
COc1cc(C(=O)NCc2nnc(SCC(=O)Nc3cc(C)on3)o2)cc(OC)c1OC | - | - | - | - | . | .
CC(=O)NC(CC(=O)NNC(=O)c1cc2ccccc2cc1O)c1ccccc1 (centres undefined) | 32 | ? | - | - | - | -
CN(C(=O)c1cccc(NC(=O)Cc2ccc(NC(=O)C3CCCN(C(=O)C4CCC4)C3)cc2)c1)C1CCCCC1 (centres undefined) | . | . | . | - | . | .
C/C(=N\Nc1ccc(C(=O)O)cc1)c1ccc(S(=O)(=O)NCc2ccco2)cc1 | 36 | - | - | - | - | -
COc1ccccc1NS(=O)(=O)c1cc(NC(=O)C2CC2)ccc1N1CCOCC1 | 42 | - | - | . | - | -
COc1cc(C(c2c(C)[nH][nH]c2=O)c2c(C)[nH][nH]c2=O)cc(Br)c1OC | 38 | - | - | - | - | -
O=C(CCOc1ccccc1)N1CCN(S(=O)(=O)c2cccs2)CC1 | - | - | - | - | . | .
Cc1ccc(CNc2ccc3c(c2)ncn3C(C)(C)C)cc1 | 33 | - | - | - | - | -
CCC(/C=C1\Sc2ccc(OC)cc2N1CCO)=C\c1sc2ccc(OC)cc2[n+]1CCO | 34 | . | - | - | - | -
COCCCN1C(=O)/C(=C\c2ccc3c(c2)OCO3)C(C(=O)OC)=C1C | 52 | - | - | - | - | -
SMILES | PfM18AAP inh-1 | Calb FLC | CTSL1 counter-1 | Rin1 Abl inh | PfM18AAP inh-2 | CTSL1 counter-2
COC(=O)COc1c(Cl)cc(C(c2c(C)[nH][nH]c2=O)c2c(C)[nH][nH]c2=O)cc1OC | 34 | - | . | - | - | -
CCNC(=S)NNC(=O)c1cccs1 | 36 | - | - | - | - | -
COC(=O)c1ccc(C(c2c(C)[nH][nH]c2=O)c2c(C)[nH][nH]c2=O)cc1 | - | - | - | - | . | .
COc1ccc(/C=N/Nc2nccnc2Cl)cc1 | 36 | - | - | - | - | -
O=c1[nH]c2ccccc2c(O)c1O | 46 | - | - | 20 | - | -
COc1ccc(-n2c(SCC(=O)C(C)(C)C)nc3c(sc(=S)n3-c3ccccc3)c2=O)c(OC)c1 | 37 | - | - | - | - | -
CC(/C=C/C1[C@H](C)C[C@H](O[C@@H]2O[C@H](CO)[C@@H](O)[C@H](O)[C@H]2O)CC1(C)C)O[C@H]1O[C@H](CO)[C@@H](O)[C@H](O)[C@H]1O (some centres undefined) | . | . | - | - | . | .
Cc1ccc(C)c(NC(=S)NNc2ccc(F)cc2F)c1 | 46 | - | - | - | - | -
O=C1NC(=O)/C(=C\c2ccc(O)cc2O)S1 | 89.5 | - | - | - | 85.6 | -
Cc1ccc(C2(c3noc(CN(C)CC4CCCCO4)n3)CCCC2)cc1 (centres undefined) | - | - | - | - | . | .
N#C/C(=C\c1ccc(-c2ccccc2)o1)C(=O)Nn1cnnc1 | 63 | - | - | - | 54 | -
